Calls of active or inactive are those of the source. The calls were made as follows: active = hit-call score of the fitted dose curve at least 0.9, where 1 is the maximum; inactive = score below 0.9.
How the values were obtained:
Conditions in all cases: mRNA level, 48 h; actives raise or lower the signal
[1] = read-out: growth arrest and DNA damage 45 (GADD45A), GADD45A (gene 1647); test: LTEA_HepaRG_GADD45A: Life Technologies and Expression Analysis (LTEA) Assay for growth arrest and DNA damage 45 (GADD45A) using HepaRG (AID 2283458)
Procedure, shortened: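 Differentiated HepaRG cells exposed 48 h in serum-free induction medium to 8 concentrations, top 100 uM in half-log steps, 0.5% DMSO. GADD45A mRNA quantified by qRT-PCR, normalized to ACTB, GAPDH and POLR2A; bidirectional fit versus DMSO.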

[2] = read-out: Forkhead box O3 (FOXO3), FOXO3 (gene 2309); test: LTEA_HepaRG_FOXO3: Life Technologies and Expression Analysis (LTEA) Assay for Forkhead box O3 (FOXO3) using HepaRG (AID 2283459)
Procedure, shortened: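 Differentiated human HepaRG cells in serum-free induction medium were exposed in duplicate for 48 h to eight half-log concentrations up to 100 uM in 0.5% DMSO. FOXO3 mRNA was quantified by qRT-PCR, normalized to ACTB, GAPDH and POLR2A, with bidirectional fitting versus DMSO.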

[3] = read-out: ABC Transporter (ABCB1), ABCB1 (gene 5243); test: LTEA_HepaRG_ABCB1: Life Technologies and Expression Analysis (LTEA) Assay for ABC Transporter (ABCB1) using HepaRG (AID 2283460)
Procedure, shortened: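 Differentiated human HepaRG cells, plated 48 h then switched to serum-free induction medium, were exposed in duplicate to eight half-log concentrations up to 100 uM in 0.5% DMSO for 48 h. ABCB1 mRNA was measured by TaqMan qRT-PCR, normalized to ACTB/GAPDH/POLR2A.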

[4] = read-out: growth arrest and DNA damage 45 (GADD45B), GADD45B (gene 4616); test: LTEA_HepaRG_GADD45B: Life Technologies and Expression Analysis (LTEA) Assay for growth arrest and DNA damage 45 (GADD45B) using HepaRG (AID 2283461)
Procedure, shortened: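 Values are bidirectional concentration-response fits against 0.5% DMSO controls. Underlying data: qRT-PCR mRNA levels in human HepaRG liver cells treated 48 h in serum-free induction medium, eight concentrations topping at 100 uM.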

[5] = read-out: ABC Transporter (ABCC3), ABCC3 (gene 8714); test: LTEA_HepaRG_ABCC3: Life Technologies and Expression Analysis (LTEA) Assay for ABC Transporter (ABCC3) using HepaRG (AID 2283462)
Procedure, shortened: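 Differentiated HepaRG liver cells receive test chemicals at eight concentrations (max 100 uM) for 48 h. Expression of ABCC3 is quantified by qRT-PCR against ACTB, GAPDH and POLR2A, and activity is fitted in both directions against the DMSO control.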

[6] = read-out: ABC Transporter (ABCB11), ABCB11 (gene 8647); test: LTEA_HepaRG_ABCB11: Life Technologies and Expression Analysis (LTEA) Assay for ABC Transporter (ABCB11) using HepaRG (AID 2283463)
Procedure, shortened: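 Differentiated human HepaRG cells were exposed for 48 h in serum-free induction medium to eight half-log concentrations up to 100 uM in 0.5% DMSO. ABCB11 mRNA was quantified by qRT-PCR, normalized to ACTB, GAPDH and POLR2A, and fitted bidirectionally versus DMSO.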

[7] = read-out: ABC Transporter (ABCC2), ABCC2 (gene 1244); test: LTEA_HepaRG_ABCC2: Life Technologies and Expression Analysis (LTEA) Assay for ABC Transporter (ABCC2) using HepaRG (AID 2283464)
Procedure, shortened: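 Gene expression of ABCC2 was determined by qRT-PCR in HepaRG cells exposed 48 h to chemicals (highest 100 uM, half-log dilutions). Activity was fitted in both directions relative to 0.5% DMSO vehicle.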

[8] = read-out: Broad substrate specificity ATP-binding cassette transporter ABCG2 (Homo sapiens) (UniProt Q9UNQ0); test: LTEA_HepaRG_ABCG2: Life Technologies and Expression Analysis (LTEA) Assay for ABC Transporter (ABCG2) using HepaRG (AID 2283465)
Procedure, shortened: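 Differentiated HepaRG cells in serum-free induction medium were exposed for 48 h, in duplicate, to eight half-log concentrations up to 100 uM in 0.5% DMSO. ABCG2 mRNA was measured by TaqMan qRT-PCR, normalized to ACTB, GAPDH and POLR2A, and fitted bidirectionally versus DMSO.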

[9] = read-out: ATP-citrate lyase (ACLY), ACLY (gene 47); test: LTEA_HepaRG_ACLY: Life Technologies and Expression Analysis (LTEA) Assay for ATP-citrate lyase (ACLY) using HepaRG (AID 2283466)
Procedure, shortened: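 Differentiated human HepaRG cells in serum-free induction medium exposed 48 h, in duplicate, to eight half-log concentrations from 100 uM top in 0.5% DMSO; ACLY mRNA measured by qRT-PCR, normalized to ACTB, GAPDH, POLR2A, fitted bidirectionally versus DMSO.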

[10] = read-out: Peroxisomal acyl-coenzyme A oxidase 1 (ACOX1) gene, ACOX1 (gene 51); test: LTEA_HepaRG_ACOX1: Life Technologies and Expression Analysis (LTEA) Assay for Peroxisomal acyl-coenzyme A oxidase 1 (ACOX1) gene using HepaRG (AID 2283467)
Procedure, shortened: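 Differentiated human HepaRG cells were exposed in duplicate for 48 h in serum-free induction medium to eight half-log concentrations up to 100 uM in 0.5% DMSO. ACOX1 mRNA was then quantified by TaqMan qRT-PCR, normalized to ACTB, GAPDH and POLR2A.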

[11] = read-out: Bcl-2 (BAD) gene, BAD (gene 572); test: LTEA_HepaRG_BAD: Life Technologies and Expression Analysis (LTEA) Assay for Bcl-2 (BAD) gene using HepaRG (AID 2283469)
Procedure, shortened: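 Differentiated human HepaRG cells in serum-free induction medium were exposed in duplicate for 48 h to eight concentrations (top 100 uM, half-log steps, 0.5% DMSO). BAD mRNA was quantified by qRT-PCR normalised to ACTB, GAPDH and POLR2A, with bidirectional fitting versus DMSO.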

[12] = read-out: adenosine kinase (ADK) gene, ADK (gene 132); test: LTEA_HepaRG_ADK: Life Technologies and Expression Analysis (LTEA) Assay for adenosine kinase (ADK) gene using HepaRG (AID 2283471)
Procedure, shortened: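 HepaRG (human liver), 48 h chemical exposure, 8-pt half-log series, top 100 uM, 0.5% DMSO vehicle. Readout: ADK mRNA by qRT-PCR vs housekeeping genes; bidirectional curve fit relative to DMSO baseline.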

[13] = read-out: Alpha-fetoprotein (AFP) gene, AFP (gene 174); test: LTEA_HepaRG_AFP: Life Technologies and Expression Analysis (LTEA) Assay for Alpha-fetoprotein (AFP) gene using HepaRG (AID 2283472)
Procedure, shortened: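 Differentiated human HepaRG cells exposed 48 h in serum-free induction medium, 8-point half-log series from 100 uM in 0.5% DMSO, duplicate. AFP mRNA by qRT-PCR, normalized to ACTB, GAPDH, POLR2A; bidirectional fit vs DMSO.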

[14] = read-out: BCL2L11 (gene 10018); test: LTEA_HepaRG_BCL2L11: Life Technologies and Expression Analysis (LTEA) Assay for Bcl-2 (BCL2L11) gene using HepaRG (AID 2283473)
Procedure, shortened: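 Cells were plated, cultured 48 h, switched to serum-free induction medium, then dosed in duplicate for 48 h at eight half-log concentrations up to 100 uM. Lysates underwent RNA isolation and TaqMan qRT-PCR; gain or loss versus DMSO was fitted.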

[15] = read-out: Bcl-2 (BID) gene, BID (gene 637); test: LTEA_HepaRG_BID: Life Technologies and Expression Analysis (LTEA) Assay for Bcl-2 (BID) gene using HepaRG (AID 2283476)
Procedure, shortened: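 Gene expression by qRT-PCR in HepaRG cells after 48 h exposure, duplicate wells, eight half-log concentrations topping at 100 uM in 0.5% DMSO. Normalized to ACTB, GAPDH, POLR2A; bidirectional fitting relative to DMSO.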

[16] = read-out: Caspase-3 (Homo sapiens) (UniProt P42574); test: LTEA_HepaRG_CASP3: Life Technologies and Expression Analysis (LTEA) Assay for cysteine-aspartic acid protease (CASP3) using HepaRG (AID 2283477)
Procedure, shortened: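 In HepaRG liver cells dosed for 48 h at up to 100 uM (eight-point, duplicate), CASP3 expression changes are scored by qRT-PCR. Activity is fitted in both directions with 0.5% DMSO as baseline.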

[17] = read-out: Bcl-2 (BAX) gene, BAX (gene 581); test: LTEA_HepaRG_BAX: Life Technologies and Expression Analysis (LTEA) Assay for Bcl-2 (BAX) gene using HepaRG (AID 2283470)
Procedure, shortened: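 Differentiated HepaRG cells exposed 48 h in serum-free induction medium, eight half-log concentrations from 100 uM, in duplicate, 0.5% DMSO vehicle. BAX mRNA by TaqMan qRT-PCR, normalised to ACTB, GAPDH and POLR2A.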

Sequence of Caspase-3 (Homo sapiens) (P42574 whole entry, looked up): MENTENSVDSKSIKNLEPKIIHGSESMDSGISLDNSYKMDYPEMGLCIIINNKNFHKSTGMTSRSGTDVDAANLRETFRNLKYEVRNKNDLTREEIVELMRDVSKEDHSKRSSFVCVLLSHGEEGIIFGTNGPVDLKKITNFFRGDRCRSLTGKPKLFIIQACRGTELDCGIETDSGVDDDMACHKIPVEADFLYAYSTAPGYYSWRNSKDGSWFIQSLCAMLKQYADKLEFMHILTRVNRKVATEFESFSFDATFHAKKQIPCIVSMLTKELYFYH
Sequence of Broad substrate specificity ATP-binding cassette transporter ABCG2 (Homo sapiens) (Q9UNQ0 whole entry, looked up): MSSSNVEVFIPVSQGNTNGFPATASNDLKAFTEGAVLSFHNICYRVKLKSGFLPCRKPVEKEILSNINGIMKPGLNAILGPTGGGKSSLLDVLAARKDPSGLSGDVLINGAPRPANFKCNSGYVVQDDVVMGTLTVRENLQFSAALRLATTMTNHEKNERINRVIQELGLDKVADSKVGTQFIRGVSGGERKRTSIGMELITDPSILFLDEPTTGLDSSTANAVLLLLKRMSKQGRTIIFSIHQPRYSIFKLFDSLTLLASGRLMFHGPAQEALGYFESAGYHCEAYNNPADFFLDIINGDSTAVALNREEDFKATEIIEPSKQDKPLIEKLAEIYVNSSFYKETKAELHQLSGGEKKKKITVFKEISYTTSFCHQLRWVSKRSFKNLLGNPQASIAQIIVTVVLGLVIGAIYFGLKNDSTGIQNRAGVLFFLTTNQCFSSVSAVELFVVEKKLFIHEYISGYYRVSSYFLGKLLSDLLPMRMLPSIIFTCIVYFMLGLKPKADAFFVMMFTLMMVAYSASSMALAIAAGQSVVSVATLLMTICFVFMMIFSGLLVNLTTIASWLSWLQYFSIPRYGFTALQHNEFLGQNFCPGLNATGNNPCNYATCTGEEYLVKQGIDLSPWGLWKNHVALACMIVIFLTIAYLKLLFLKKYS

SMILES | AC50 [1] | outcome [2] | outcome [3] | outcome [4] | outcome [5] | outcome [6] | AC50 [7] | outcome [8] | outcome [9] | AC50 [10] | outcome [11] | outcome [12] | AC50 [13] | outcome [14] | outcome [15] | outcome [16] | outcome [1] | outcome [10] | outcome [17] | outcome [13]
CC(=O)O[C@]1(C(C)=O)CC[C@H]2[C@@H]3C=C(Cl)C4=CC(=O)[C@@H]5C[C@@H]5[C@]4(C)[C@H]3CC[C@@]21C | 50 µM (active) | inactive | inactive | inactive | inactive | inactive | 50 µM (active) | inactive | inactive | 29.2 µM (active) | inactive | inactive | 50 µM (active) | inactive | inactive | inactive |  |  |  | 
O=C1NC(=O)C(c2ccccc2)(c2ccccc2)N1 |  | inactive | inactive | inactive | inactive | inactive | 50 µM (active) | inactive | inactive |  | inactive | inactive |  | inactive | inactive | inactive | inactive | inactive | inactive | inactive

From PubChem BioAssay (EPA / NIEHS)
